Bioassay records (PubChem)
Only some compounds are listed: those with a hit (about 6.7% of all), similar ones and a draw of the others.
KB-3-1 tox: KB-3-1 parental cell cytotoxicity; 1.4% of 400,000 active; AID 1347075; KB-3-1 viability, CellTiter-Glo ATP luminescence, 72 h; Potency, µM (titrated, usually from 46.1 µM), most hits filed as cytotoxic; also: % is scaled to controls: 0 for no effect and ±100 for the full control effect; nearly all actives have a fitted effect of over 60% in size
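KB-3-1 parental drug-naive adenocarcinoma cells in DMEM/10% FBS, incubated 72 h at 37 C with pin-transferred compounds across a concentration series. Viability by CellTiter-Glo luminescence; concentration-response curves fitted after normalization.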
SW480 rereplic: induces DNA re-replication in SW480 colon adenocarcinoma cells; Potency, µM (top dose mostly 46.1 µM), without a hit: at the top dose re-replication activation, hits mostly activators; SW480 DNA re-replication, Hoechst DNA content imaging, 48 h; 1.8% of 340,000 active; also: % of control where 0% means no effect; nearly all actives have a fitted effect of over 55% in size
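Treated cells incubate 48 hr (37 C, 5% CO2), are stained 40 min with Hoechst, and nuclear fluorescence is enumerated; a rise in nuclei with high DNA signal marks re-replication.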
KB-V1 cytotox: kills drug-selected multidrug resistant KB-V1 cells; 3.4% of 400,000 active; Potency, µM (highest dose often 46.1 µM), usual class: cytotoxic; KB-V1 MDR cells viability, CellTiter-Glo, 72 h; also: % is scaled to controls: 0 for no effect and ±100 for the full control effect; nearly all actives have a fitted effect of over 60% in size
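Cytotoxicity via CellTiter-Glo luminescence after 72 h compound exposure at 37 degrees C. Cells: drug-selected KB-V1 line, DMEM phenol-red free plus 10% FBS. Compounds tested at multiple concentrations; normalized data fitted to concentration-effect curves.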
MCF10A rereplic: induces DNA re-replication in MCF 10a normal breast cells; AID 624296; MCF 10A DNA re-replication, Hoechst nuclear intensity, 48 h; Potency, µM (series often up to 46.1 µM), for the others: at the highest dose activity, positive = re-replication, usual class: activators; 2.9% of 350,000 active; also: % of control where 0% means no effect; nearly all actives have a fitted effect of over 50% in size
PINK1 modulator: PINK1 expression modulation. PINK1 immunofluorescence, high-content cytometry, 24 h. 0.2% of 410,000 active. Potency, µM (titrated, usually from 76.6 µM), for the others: top-dose activation (PINK1 increase), hits mostly activators; active = well fitted activation curve with a large enough effect; inconclusive = small, poorly fitted or top-dose-only effect; cell line not stated here; also: % of control where 0% means no effect; nearly all actives have a fitted effect of over 65% in size
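Stable cell line, 250 cells/well, 12 h attachment; compounds pinned at 5 concentrations, 24 h; CCCP control. Fixed with nuclear dye, primary antibodies 12 h at 10 degrees C, secondary plus cell stain; laser-scanning cytometer read.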
* = called active by the depositor; i = inactive; ? = inconclusive; . = not tested or not shown; [ ] = dose if it differs, or a comment. Unless noted, calls follow the shape of the dose curve; as a rule, active = well fitted curve in the direction sought with a large enough effect; inconclusive = small, poorly fitted or top-dose-only effect, or another doubt; inactive = no such curve, though single readings can be large; an effect the other way counts as inactive or inconclusive. Potency is read from the fitted curve at half-maximal effect.

SMILES | KB-3-1 tox | SW480 rereplic | KB-V1 cytotox | MCF10A rereplic | PINK1 modulator
CCc1nc2ccc(C(=O)Nc3cccc(OCC(=O)N(C)C)c3)cn2c1N(C)Cc1ccc(OC)cc1 | i | . | ? | . | 1.3%
Cc1ccc(S(=O)(=O)Nc2cccc(C(=O)NCC(c3ccco3)N3CCCC3)c2)cc1F (stereo not drawn) | ? | 23.1µM* | ? | 20.7% | 1.6%
O=C(Nc1ccccc1)c1ccc(-c2ccc(Br)cc2)o1 | i | ? | i | 20.6µM* | -1.2%
CC1(C)C(=O)Nc2ccccc2N1C(=O)Cn1ncc(Cl)c(Cl)c1=O | ? | 9.2µM* | i | ? | ?
COc1cc(/C=N/NC(=O)/C(=C/c2ccccc2)CCO)ccc1O | i | ? | i | -1.3% | 0.2%
Cc1nnc(SCCn2c(N3CCC(C)CC3)nc3c2c(=O)n(C)c(=O)n3C)s1 | ? | -9.6% | 11.6µM* | 14.2% | -2.0%[38.3 µM]
Cc1ccc(S(=O)(=O)c2c(N)n(CC3CCOC3)c3nc4ccccc4nc23)cc1 (stereo not drawn) | i | -3.9% | ? | 0.1% | 3.6%[38.3 µM]
Cc1ccc2c(c1)Oc1ccc(NC(=O)CCl)cc1C(=O)N2 | 5.8µM* | 2.31µM* | 9.2µM* | 5.8µM* | 0.0%
O=C(COC(=O)c1ccncc1)Nc1cccc2ccccc12 | i | -6.3% | i | -1.7% | 2.9%
COc1ccc(C)cc1N1CC(C(=O)Nc2cccc(C(=O)NC3CC3)c2)CC1=O (stereo not drawn) | i | . | ? | . | 0.2%
N#CC(C#N)=Cc1cnc(N2CCN(c3ccccc3)CC2)s1 | i | 3.9% | i | 3.2% | 31.6µM*
Nc1nc(N2CCN(C(=O)c3ccco3)CC2)nc2ccc(Br)cc12 | ? | -81.6% | 20.6µM* | ? | -2.8%
COc1ccc(S(=O)(=O)N2CCCCC2)cc1NC(=O)c1ccco1 | i | -0.6% | i | 0.1% | 5.1%
O=C(CCS(=O)(=O)c1ccc(F)cc1)Nc1nc(-c2ccccn2)cs1 | ? | -18.9% | i | -1.3% | -0.3%
COc1cc(NC(=O)c2nccnc2N)cc(C(=O)Nc2cccc(C(F)(F)F)c2)c1 | i | -1.9% | i | 4.1% | 8.7%
CCC1CN(CCNC(=O)c2cn3cc(C)ccc3n2)Cc2cc(OC)ccc2O1 (stereo not drawn) | . | . | . | . | 2.6%
O=C(NCc1ccc2c(c1)OCO2)c1nc(S(=O)(=O)Cc2ccccc2F)ncc1Cl | i | 10.5% | i | -9.3% | -1.5%
CCC(=O)N1c2ccccc2CC1C(=O)NCCCN1CCN(c2ccccc2)CC1 (stereo not drawn) | i | . | i | . | -1.1%
COc1cc(/C=C/C(=O)c2ccc(C)cc2)ccc1OCC#N | ? | 16.4µM* | 14.6µM* | ? | -5.7%
CSc1nc(N)nc(SCC(=O)OC(C)C)c1C#N | i | -1.4% | ? | -1.0% | 1.7%[38.3 µM]
O=C(c1ccc2ncsc2c1)N1CCN(c2cccc(C(F)(F)F)c2)CC1 | ? | ? | ? | 13µM* | 1.4%
O=C1c2cnc3nc(SCc4cccc(Cl)c4)nn3c2CC2c3ccccc3CCN12 (stereo not drawn) | i | 2.59µM* | i | 2.06µM* | 5.9%
CC(C)CNS(=O)(=O)c1ccccc1C(=O)N1CCCCC1 | i | -5.3% | 14.6µM* | 0.9% | 0.8%[38.3 µM]
Cc1noc(C)c1C(=O)OC(C)C(=O)NC(C)c1ccc(Cl)cc1Cl (stereo not drawn) | i | -13.4% | i | -0.6% | 1.0%
CCCS(=O)(=O)c1nc(S(=O)(=O)c2ccc(C)cc2)c(NCCCN2CCCC2=O)s1 | i | -0.6% | i | -0.4% | -0.4%
CN(C)C(=O)c1ccc(NC(=O)c2ccc(-c3ccc(Cl)cc3)o2)cc1 | i | 23.8% | 20.6µM* | 28.4% | -1.4%
O=C(Cn1ncc(Cl)c(Cl)c1=O)N1CCOCC1 | ? | 2.91µM* | i | 3.66µM* | -2.9%
